Hit rate of the full screen: of about 310,000 compounds, about 1,000 (0.32%) were called active. A selection follows. Results with a measured potency or affinity are listed apart. Unmarked numbers belong to inactive results. How the calls were made is not given here.
assay: Inhibition of PhoP regulon, Salmonella typhi GFP reporter cells, confirmation, 4 h (AID 1850); conditions: Salmonella Typhi PhoP-promoter GFP reporter, fluorescence, at 50 µM, hits give high values;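 further: 0% = induced wells with vehicle and 100% = uninduced wells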

| Structure (SMILES) | inhibition [%] |
| --- | --- |
| Cc1ccc(Cn2nnnc2CN2CCC(n3nnc4cc(C)ccc43)CC2)cc1 | -8.85 |
| CCOC(=O)c1ccc(CNC(=O)c2n[nH]c(=O)c3ccccc23)o1 | -3.19 |
| O=C(Nc1cccc(-c2nc3ccccc3s2)c1)c1ccc2c(c1)OCO2 | -3.82 |
| COc1ccc(N=C2SCC(c3ccc([N+](=O)[O-])cc3)=NN2CCO)cc1 | 7.19 |
| O=C(CN1CCN(S(=O)(=O)c2ccc(Br)cc2)CC1)N/N=C/c1ccco1 | -9.02 |
| O=C(O)COCC(=O)N1CCN(c2cc(C(F)(F)F)nc3ccccc23)CC1 | 1.72 |
| CC(=O)NCCC(=O)Nc1nc2c(ccc3ccccc32)s1 | 9.9 |
| O=C(N/C(=C/c1ccco1)C(=O)N1CCCCCC1)c1ccccc1 | 2.51 |
| O=C1c2ccccc2C(=O)N1CCCc1c[nH]c2ccccc12 | -2.4 |
| O=C(NCc1cccc(C(F)(F)F)c1)C1CCCN(c2cnccn2)C1 (stereo not drawn) | 3.94 |
| Cc1ccc2c(c1)[nH]c1c(N3CCN(Cc4ccccc4)CC3)ncnc12 | 6.98 |
| Cc1ccc2[nH]c3c(N4CCN(Cc5ccccc5)CC4)ncnc3c2c1 | 11.1 |
| Cc1ccc(NC(=O)c2ccc3snnc3c2)cc1 | -2.31 |
| COc1ccccc1N1CCN(C(=O)CN2C(=O)c3ccccc3S2(=O)=O)CC1 | -8.97 |
| Cc1cccc(Nc2nc3ccccc3s2)c1C | -1.36 |
| Cc1cccc(NC(=S)N(C)C)c1C | 17.9 |
| Cc1cc(Nc2ccccc2)nc2cc(O)ccc12 | 11.4 |
| Cc1cc(Nc2ccccc2O)c2ccccc2n1 | 6.66 |
| O=C(CSC1=NNC(c2ccccn2)S1)Nc1ccc(C(F)(F)F)cc1 (stereo not drawn) | 3.27 |
| Cc1cc(C)c2cc(C(=O)N3CCC(C(=O)c4ccc(F)cc4)CC3)[nH]c2c1 | 2.06 |
| O=C1c2ccccc2NC(c2ccccc2O)N1O (stereo not drawn) | -4.51 |
| N/C(=N\N=C/c1ccc(Br)cc1)N/N=C\c1ccc(Br)cc1 | -6.33 |
| O=C(N/N=C\c1ccc(F)cc1)c1ccc(F)cc1 | 23.4 |
| CC(=O)Nc1ccc2c(c1)nc1n2CCSC1 | 11.9 |

| Structure (SMILES) | inhibition [%] |
| --- | --- |
| Cc1cc(/C=C2\C(=O)NC(=O)N(c3ccc(Cl)cc3)C2=O)c(C)n1-c1cccc(C(=O)O)c1 | -15.1 |
| Cc1ccc(/C=N/NC(=O)c2nnn(-c3nonc3N)c2CN(C)c2ccccc2)s1 | 0.97 |
| C/C(N=Nc1nc2ccccc2s1)=N\Nc1ccccc1O | 16.1 |
| Oc1ccccc1N=N/C(=N/Nc1ccccc1O)c1ccccc1 | -5.08 |
| O=C(Cn1nc(C(F)F)cc1C(F)F)NNC(=S)Nc1ccc(F)cc1 | -9.87 |
| O=C(Cn1nc(C(F)F)cc1C(F)F)NNC(=S)Nc1ccc(Cl)cc1 | 8.04 |
| COC1(OC)N=C(N)C2(C#N)C(c3ccccc3)NC(C)=CC12C#N (stereo not drawn) | 22.3 |
| CC(Oc1ccc(Br)cc1)C(=O)N(C)CC(=O)Nc1ccc(N2CCOCC2)cc1 (stereo not drawn) | -2.3 |
| Cc1cc(N2CCCCC2)nc(NCc2ccccc2)n1 | 5.84 |
| Cc1ccc(/C=N/Nc2cc(C)nc(NCc3ccccc3)n2)cc1 | 8.63 |
| Cc1cc(N2CCN(c3ccccc3)CC2)nc(NCc2ccccc2)n1 | -4.52 |
| Cc1cc(Nc2cccc(F)c2)nc(NCc2ccccc2)n1 | -0.63 |
| CCCCNc1cc(C)nc(NCc2ccccc2)n1 | 15.8 |
| Cc1cc(Nc2ccccc2)nc(NCc2ccccc2)n1 | -0.96 |
| Cc1cc(N/N=C/c2ccccc2)nc(NCc2ccccc2)n1 | -6.44 |
| Cc1cc(OC2CCCCC2)nc(NCc2ccccc2)n1 | -3.41 |
| CCOc1ccc(S(=O)(=O)Nc2ccccc2C(=O)NCc2ccco2)cc1 | -4.17 |
| CCOCCCNC(=O)c1ccc(N(C)S(=O)(=O)c2ccc(OC)cc2)cc1 | -7.69 |
| CCCCCC(O)CCC(=O)NNC1=CC(=O)CC(C)(C)C1 (stereo not drawn) | 5.33 |
| CC(=O)NCCCC(=O)NN1C(=S)N(Cc2ccccc2)C(=O)C1CC(=O)Nc1cccc(C)c1 (stereo not drawn) | -3.38 |
| COc1ccc(CCNC(=O)c2ccc(OCC(=O)N3CCOCC3)c(OC)c2)cc1OC | 2.3 |
| O=C(NC(=S)Nc1ccc(S(=O)(=O)Nc2nccs2)cc1)c1cccc(F)c1 | 9.55 |
| O=C(Nc1cc(Br)c(O)c(Br)c1)c1cccc(NC(=O)c2ccco2)c1 | -5.68 |
| O=C(Nc1cccc(N=Cc2cc(Br)cc(Br)c2O)c1)c1ccco1 | 18.1 |

| Structure (SMILES) | inhibition [%] |
| --- | --- |
| O=C(Nc1cccnc1)c1ccc(Br)c(S(=O)(=O)N2CCCC2)c1 | 1.47 |
| O=C(Nc1nnc(-c2ccccn2)o1)c1cccc(Br)c1 | 3.24 |
| O=C(Nc1nnc(-c2ccco2)o1)c1ccc(Cl)cc1 | 0.38 |
| O=C(Nc1nnc(-c2ccccn2)o1)c1ccc(Br)cc1 | -1.87 |
| Cc1cccc(C(=O)Nc2nnc(-c3ccco3)o2)c1 | -1.28 |
| Cc1cccc(CC(=O)N2CCC(n3nccc3NC(=O)C3CC3)CC2)c1 | -7.5 |
| O=C(NCc1ccccc1)c1nc(-c2cccs2)no1 | -1.19 |
| CN(Cc1ccon1)C(=O)C1CCC(=O)N(Cc2ccc(Cl)cc2)C1 (stereo not drawn) | -14.1 |
| Cc1cc(C(=O)CC#N)c(C)n1-c1ccc(OC(F)F)cc1 | -0.727 |
| O=C(C[n+]1ccc2ccccc2c1)c1cccc2ccccc12 | -0.15 |
| Cc1ccc(S(=O)(=O)NNC(=O)c2sc(=S)n(C)c2C)cc1 | -24.1 |
| Cc1ccc(N2C(=O)C3C4C=CC(CNC(=S)N5CCN(c6ccccn6)CC5)(O4)C3C2=O)cc1 (stereo not drawn) | 5.6 |
| COc1ccc(/C=N\NC(=O)c2cccc(F)c2)cc1COc1ccccc1 | -7.03 |
| C[C@H]1[C@H](NC(=O)C(=NOC(C)(C)C(=O)O)c2csc(N)n2)C(=O)N1S(=O)(=O)O | 1.3 |
| C=CC1=C(C(=O)O)N2C(=O)C(NC(=O)Cc3ccccc3)C2SC1 (stereo not drawn) | -5.97 |
| CC1=C(C(=O)O)N2C(=O)C(NC(=O)c3ccn(C)n3)C2SC1 (stereo not drawn) | 7.91 |
| CC1=C(C(=O)O)N2C(=O)C(NC(=O)CCCC(=O)O)C2SC1 (stereo not drawn) | 10.9 |
| O=C(O)C[C@H]1c2ccccc2S(=O)(=O)N1c1ccccc1 | -12.5 |
| Cc1nn(Cc2noc(C(=O)NCc3ccc(F)cc3)n2)c(C)c1Br | 5.51 |
| O=C(CCc1nnc(Cc2cccc(C(F)(F)F)c2)o1)NC1CC1 | 2.17 |
| COc1ccc(N(CC(=O)Nc2ccccc2C(=O)NCCc2ccccc2)S(C)(=O)=O)cc1OC | -12.9 |
| CC(=O)Nc1ccc(S(=O)(=O)Oc2ccccc2N2C(=O)C3C4CCC(C4)C3C2=O)cc1 (stereo not drawn) | 1.86 |
| COc1ccc(N(CC(=O)NC2CC3CCC2C3)S(=O)(=O)c2ccc(C)cc2)cc1 (stereo not drawn) | -6.68 |
| CN(C)CCCNc1ccc(-c2n[nH]c(=O)c3ccccc23)cc1[N+](=O)[O-] | -4.76 |

| Structure (SMILES) | inhibition [%] |
| --- | --- |
| Cc1ccc2nc(C)c(Cl)c(=O)n2c1 | -9.57 |
| COc1ccc(CCNC(=O)CCCCC(=O)NCCc2ccc(OC)cc2)cc1 | -3.5 |
| O=S(=O)(NC1CCCCCC1)c1cccc2cccnc12 | 5.87 |
| COc1ccc(C(=O)O/N=C(/c2ccccc2)c2ccncc2)cc1OC | -4.7 |
| O=c1cc(-c2ccc(O)cc2)oc2cc(O)cc(O)c12 | 1.38 |
| COc1c(O)c(O)c2oc(-c3ccccc3)cc(=O)c2c1OC | 9.73 |
| CCOC(=O)CC1(C)OCC(C[N+]2(C)CCCCC2)O1 (stereo not drawn) | 5.82 |
| COC(=O)[C@@H]1C[C@@]2(O)[C@H](O)[C@H](O)[C@H](O)C[C@H]2N1Cc1ccc(-c2ccccc2)cc1 | -7.22 |
| CC1CCN(CCNC(=O)c2ccc3c(=O)n(Cc4ccc(Cl)cc4)c(=S)[nH]c3c2)CC1 | 4.39 |
| COC(=O)c1ccc2c(=O)n(Cc3ccc(C(=O)NCCCN4CCC(C)CC4)cc3)c(=S)[nH]c2c1 | 2.98 |
| COc1ccc(S(=O)(=O)NN(C)c2ncc(C(F)(F)F)cc2Cl)cc1 | 2.03 |
| CC(=O)NCCC(=O)NCC1(N(C)Cc2ccccc2)Cc2ccccc2C1 | -1.56 |
| c1ccc(-c2cc(N3CCCCC3)nc(-c3ccccc3)n2)cc1 | 5.32 |
| CO[C@@]12[C@H](COC(N)=O)C3=C(C(=O)C(C)=C(N)C3=O)N1C[C@@H]1N[C@@H]12 | 6.71 |
| O=C(ONC1=NCCCCC1)c1cccc([N+](=O)[O-])c1 | -5.28 |
| Cc1ccnc(-n2c(C)nc3ccccc3c2=O)c1 | -16 |
| O=C(NC1CC2CCCC(C1)N2C(=O)Nc1ccccc1)c1ccccc1 (stereo not drawn) | -0.41 |
| COc1cc(C)c(CN2CCC(n3nccc3NC(=O)C3CCOC3)CC2)cc1C (stereo not drawn) | -6.02 |
| CC(C)N1CC(C(=O)Nc2ccc(C#N)cc2)CC1=O (stereo not drawn) | -2.49 |
| Cc1cc(Cl)ccc1OCC(=O)n1cc(C(=O)c2cc(Cl)ccc2O)cn1 | -8.17 |
| Cc1ncc(CC(=O)n2cc(C(=O)c3cc(F)ccc3O)cn2)s1 | 23.5 |

Source: PubChem BioAssay AID1850 (Southern Research Specialized Biocontainment Screening …, 2009)
